In PubChem BioAssay AID488890 (Southern Research Specialized Biocontainment Screening …, 2010):
The campaign covered roughly 320,000 compounds. About 1,300 (0.41%) were called active. Inconclusive results (about 3%) are left out. How the calls were made is not given here. Only a sample is shown. Measured potencies and affinities stand elsewhere.

Assay: growth inhibition of non-replicating M. tuberculosis (AID 488890);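 further: plate controls were DMSO cells for no effect and high antibiotic wells for full effect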
Conditions: Mycobacterium tuberculosis non-replicating, at 25 µM, stronger effect = higher value

SMILES	inhibition
Cc1ccc(C)c(OCCCNCc2ccccc2)c1	32.5%
Brc1ccccc1OCCNCc1ccccc1	32.1%
CCc1sc(C(=O)Nc2ccc3c(c2)OCO3)cc1C	61.2%
O=C(Nc1ccc2c(c1)OCO2)c1cccs1	21.2%
O=C(N/N=C/c1c(Nc2cccc(C(F)(F)F)c2)nc2ccccn2c1=O)c1ccccc1[N+](=O)[O-]	-6.01%
CN(C)c1ccccc1C(=O)c1ccccc1N(C)C	9.64%
O=[N+]([O-])c1ccccc1Oc1cnc2ccccc2n1	46.2%
Oc1ccccc1C1CC(c2cccs2)=NC(c2ccc(Cl)cc2)N1 (stereo not given)	73.4%
Oc1ccc(Cl)cc1C1=NNC(c2cc(Br)cc3c2OCOC3)C1 (stereo not given)	61.3%
COC(=O)C1=C(C(=O)OC)[C@@H]2N(Cc3ccccc3)c3ccccc3[C@@]23C[C@@H](C(=O)OC)N(C(=O)c2cccs2)C3=N1	21.8%
CC1CCc2c(C(=O)NCCCN3CCOCC3)csc2C1 (stereo not given)	-0.86%
COc1cc(NS(=O)(=O)c2csc(C(N)=O)c2)cc(OC)c1	2.46%
COc1ccc(C)c2sc(N(CCN(C)C)C(=O)c3ccc4ccccc4c3)nc12	28.4%
Cc1ccc(CNC(=O)COc2ccc3c(c2)CCC3)cc1	55.2%
Cc1cccnc1NC(=O)COc1ccc2c(c1)CCC2	70.6%
CCOc1ccc(NC(=O)COc2ccc3c(c2)CCC3)cc1OC	66.5%
Cc1ccc(NC(=O)COc2ccc3oc4c(c3c2)CCCC4)nc1	57.5%
Cc1cc(NC(=O)COC(=O)COc2ccc3c(c2)CCC3)no1	10.3%
CC(=O)Nc1ccc(NC(=O)COc2ccc3c(c2)CCC3)cc1	79.7%
CC(C)C[C@@H](CSc1ccccc1)N1CCN(CCc2ccccc2)CCC1=O	31%
Fc1cccc(Cl)c1/C=C/c1cnc2ccccc2n1	13.9%
COc1ccc(-c2noc(CN(C)CCC3CCCCO3)n2)cc1 (stereo not given)	17.2%
COc1ccc(N2C(=O)CSC2c2cccc(F)c2)cc1 (stereo not given)	1.65%
COC(=O)C1=CN(c2ccc(OC)cc2)C=C(C(=O)OC)C1c1cccc(F)c1	26.1%
COc1ccccc1N(CC(=O)NCC1CCCO1)C(=O)CCC(=O)Nc1nccs1 (stereo not given)	1.91%
Cc1nc2ccccc2c(=O)n1-c1cc(F)ccc1F	10.4%
Nc1ccccc1C#Cc1ccccc1	44.7%

SMILES	inhibition
Nc1ccccc1C(=O)c1ccccc1	-8.33%
COc1ccc(C(=O)Cn2c(NCCO)nc3ccccc32)cc1	-8.13%
CCCCNC(=O)CCn1nc(-c2ccc(C)cc2)c2ccccc2c1=O	1.93%
Cc1cc(C(=O)N/N=C/c2ccc3ccccc3c2)n[nH]1	-9.05%
Cc1cccc(Cn2ccc(NC(=O)c3cccnc3)n2)c1	31.2%
CCOC(=O)Cn1ccc(NC(=O)c2ccc3c(c2)OCO3)n1	-2.16%
CC1CCCC(C)N1C(=O)COC(=O)c1c[nH]c2ccccc12 (stereo not given)	15.5%
O=C(NCCO)c1cc2cc(Cl)cc(Cl)c2oc1=O	18%
COCCNC(=O)c1cc2cc(Br)cc(OC)c2oc1=O	56%
COc1ccccc1/C=C/C(=O)OCCN1C(=O)c2ccccc2C1=O	2.64%
NC(=O)C1CCN(C(=O)NC2CC(=O)N(c3ccc4c(c3)OCCO4)C2)CC1 (stereo not given)	-13.4%
C/C(=N\NC(=O)c1ccco1)c1ccc(C(=O)O)s1	-5.86%
CC(NC(=O)c1ccco1)C(=O)OCC(=O)c1ccc(Cl)s1 (stereo not given)	13.9%
C/C(=N\NC(=O)c1ccc(C(=O)N/N=C(\C)c2ccco2)o1)c1ccco1	19.3%
CCC/C(=N/NC(=O)c1csc(C)c1C)c1ccc(Cl)s1	0.55%
O=C(COC(=O)c1ccc(Cl)nc1)NNC(=O)c1ccc(Br)cc1	6.9%
Cc1ccc(CS(=O)(=O)c2ccc(C(=O)N3CCN(c4ccccn4)CC3)cc2[N+](=O)[O-])cc1	-16.8%
CC(OC(=O)c1cccs1)C(=O)NC1CCCCC1C (stereo not given)	-13.9%
Cc1ccc(C(=O)OC(C)C(=O)NC2CCCCC2C)s1 (stereo not given)	-2.95%
COc1ccc(C(CNC(=O)C(Cc2ccccc2)NC(N)=O)N(C)C)cc1 (stereo not given)	3.12%
CC(C)(C)C(=O)NC(=S)NNC(=O)c1ccncc1	71.7%
CCNC(=S)NNC(=O)c1ccncc1	65.4%
N/C(Cn1cncn1)=N\NC(=O)C(=O)Nc1ccccc1	18%
Nc1ccc(Oc2ccc(Br)cc2)cc1	60.5%
Nc1ccc(Br)cc1Br	-19.9%
Cc1cc2ncn(/N=C/c3ccc4c(c3)OCO4)c2cc1C	64.7%
Cc1cc2ncn(/N=C/c3cccnc3)c2cc1C	55%

SMILES	inhibition
O=[N+]([O-])c1ccc(O)c(/C=N/n2c(CO)nc3ccccc32)c1	-11.8%
OCc1nc2ccccc2n1/N=C/c1cccs1	-12%
Cc1ccc(/C=N/n2c(C)nc3ccccc3c2=O)s1	18.6%
Nc1nc2ccccc2n1/N=C/c1ccc([N+](=O)[O-])s1	74.1%
COc1ccc(C(=O)Nc2ccccc2)cc1S(=O)(=O)NCc1ccco1	-9.46%
Cc1ccc(S(=O)(=O)N2CCCC(C(=O)NNCC(=O)Nc3cc(F)ccc3F)C2)cc1 (stereo not given)	11.7%
O=C(Nc1nnc(SCc2ccccc2F)s1)C1=COCCO1	45.5%
CNC(=O)COC(=O)c1ccc([N+](=O)[O-])cc1Cl	11.7%
CCc1cc2ccc(C)cc2nc1SCC(=O)c1ccc(NC(C)=O)cc1	12%
Cc1ccc(NCC(=O)c2ccc(C)cc2)cc1	72.5%
CC(C)Oc1ccc(NC(=O)CCC(=O)O)cc1	-9.1%
CC(C)Oc1ccc(NC(N)=O)cc1	-4.08%
Cc1ccc(C(=O)CNc2ccc(Cl)cc2)cc1	74.1%
Cc1ccc(-c2nnn(CC(=O)N(c3ccccc3)C(C(=O)NCC3CCCO3)c3cccs3)n2)o1 (stereo not given)	-3.42%
O=C(O)C1C2C=CC(C2)C1C(=O)Nc1nccs1 (stereo not given)	-3.04%
COc1ccc2c(=O)c(-c3ccccc3C)c(C)oc2c1	50.8%
Cc1ccc(N2C(=O)C3C4C=CC(CNC(=S)Nc5ccc(F)cc5)(O4)C3C2=O)cc1 (stereo not given)	54.3%
COc1ccc(Cl)cc1S(=O)(=O)n1c([N+](=O)[O-])cnc1C	-6.01%
COc1ccc(OCC(=O)Nc2cccc(NC(=O)COc3ccc(OC)cc3)n2)cc1	-11.7%
O=C(COC(=O)CCOc1ccccc1)Nc1ccc(Cl)cn1	79.6%
Cc1ccc(NC(=O)Cc2ccc(Cl)cc2)nc1	27.8%
Cc1ccc(OCC(=O)Nc2ccc([N+](=O)[O-])cn2)cc1C	-14.3%
Cc1ccc(OCC(=O)NC(=S)Nc2cccc(C)n2)cc1	7.91%
O=C(Cc1ccc([N+](=O)[O-])cc1)Nc1ccc(Br)cn1	-0.37%
O=C(COC(=O)COc1ccccc1)Nc1ccc(Cl)cn1	22.1%
O=C(Cc1ccc(Cl)cc1)Nc1ccc(Cl)cn1	78.1%
